# Hit rate of the full screen: of about 330,000 compounds, about 1,000 (0.3%) were called active. Inconclusive results (about 3%) are left out. The full list was thinned out, with actives kept by preference. Unmarked numbers belong to inactive results. Calls follow the shape of the dose curve; as a rule, active = well fitted inhibition curve with a large enough effect; inconclusive = small, poorly fitted or top-dose-only effect; inactive = no such curve, though single readings can be large or run the other way; tested in mouse RAW 264.7 cells.
# Assay: qHTS for Inhibitors of Cell Surface uPA Generation; also: nearly all actives have a fitted effect of over 55% in size
# Details: cell surface uPA generation assay; series mostly up to 38.3 µM; activity change, negative = inhibition: at the top concentration
# Description: The overall objective of this project is to perform a quantitative high throughput screen (qHTS) to identify novel compounds that inhibit the generation of cell surface urokinase activity. The urokinase plasminogen activator (uPA) is one of the two primary endogenous systems that mediate plasminogen activation into plasmin. Members of this system, including uPA and its receptor (uPAR), are overexpressed in several malignant tumors. This system plays a major role in adhesion, migration, invasion and metastasis of cancer cells. Small molecule inhibitors of the uPA system will serve as probes to understand the molecular mechanisms of the uPA cascade and better understanding the microenvironmental circumstances that facilitate the activation of plasminogen by uPA, and finally may provide novel candidate agents for anticancer drug therapy.
# […] […] Upon inhibition of the uPA activation cascade, the subsequent cell surface uPA activity-dependent translocation of LF into the cytoplasm is inhibited. ATP-Lite is used to measure intracellular ATP concentrations, which remain increased if LF entry into the cytoplasm is inhibited. This validation assay was performed using a small set of validation compounds.
# NIH Chemical Genomics Center [NCGC]
# NIH Molecular Libraries Probe Centers Network [MLPCN]
# Assay Submitter (PI): Thomas Bugge, National Institute of Dental and Craniofacial Research, NIH
# Cultured RAW 264.7 were dispensed into 1536-well clear bottom, white walled tissue culture plates at a density of 4000 cells/well and were incubated overnight (12-16 h) at 37 C in a 5% CO2 incubator. Serially diluted compounds in 23 nl DMSO were added to cells. […] Compound and reagent-treated plates were incubated for 24 h at 37 C in a 5% CO2 incubator. Perkin Elmer ATPlitetrade mark 1 step (3 ul) was then added to each well. Luminescence was detected using a Perkin Elmer ViewLuxtrade mark plate reader.
# 1.Dispensing RAW 264.7 cells into 1536-well, white walled tissue culture plates at a density of 4000 cells/well (4 uL).
# 2.Incubation at 37 C in a 5% CO2 incubator overnight.
# 3.Serially diluting compounds (1:5 serial dilution; 0.0024 uM to […] final concentration) in 23 nl DMSO.
# 5.Incubating the compound and reagent-treated plates for 24 hours at 37 C in a 5% CO2 incubator.
# 6.Adding ATP-Lite (3 ul).
# 7.Reading plates by ViewLux with an exposure length of 5 seconds.
# % is scaled to controls: 0 for no effect and ±100 for the full control effect; potency is read from the fitted curve at half-maximal effect.
SMILES,"activity change, negative = inhibition",Potency
COc1ccc(-c2ccc(OC(=O)NC3CCS(=O)(=O)C3)cc2)cc1 (stereo unspecified),–,10 µM (active)
CC(=O)Nc1ccc(C(=O)Nc2cc(S(=O)(=O)N3CCOCC3)ccc2N2CCOCC2)cc1,-3.85%,–
CC(=O)OC1CCC2(C)C(=CCC3C4CC(=O)N(O)C(=O)C4(C)CCC32)C1 (stereo unspecified),-4.19%,–
CC(C)=CCc1ccc(O)c(=O)cc1C(C)C,-14.1%,–
COc1cccc(/C=N/Nc2ccc(S(=O)(=O)Nc3ccccc3C(=O)O)cc2[N+](=O)[O-])c1O,0.183%,–
Cc1cccc(NC(=S)N2CCC(C(=O)c3ccc(F)cc3)CC2)c1,-2.65%,–
CN(C(=O)c1cccc(NC(=O)Cc2cccc(NC(=O)C3CCCN(C(=O)C4CC4)C3)c2)c1)C1CCC1 (stereo unspecified),14.2%,–
CCOc1ccccc1NC(=S)C(=C([O-])c1ccc2c(c1)OCCO2)[n+]1ccc(CC)cc1,-8.87%,–
CCOc1ccc(/C=C(/C#N)c2nnc(N3CCOCC3)n2-c2ccccc2)cc1OC,-3.57%,–
CC(NC(=O)CCC(=O)N1CCN(S(=O)(=O)c2ccc(Cl)cc2)CC1)c1ccccc1 (stereo unspecified),-7.34%,–
CCCC(O)(c1ccccc1)C(c1ccccc1)c1ccccn1 (stereo unspecified),0.751%,–
CCc1ccc(C(=O)C(C)OC(=O)CN2C(=O)NC3(CCCC3)C2=O)cc1 (stereo unspecified),-1.56%,–
COc1cc(C)cc(CN2CCC(Cc3ccccc3)CC2)c1O,-15.2%,–
O=S(=O)(Cc1ccc(Cl)cc1Cl)c1ccc(Cl)cc1,-13.8%,–
Clc1ccc(-c2cc(-c3ccccn3)on2)c(Cl)c1,–,0.891 µM (active)
COc1cc(/C=C/c2ccc(/C=C/c3cc(OC)c(OC)c(OC)c3)cc2)cc(OC)c1OC,5.42%,–
CC1(C)CC(N2CCN(C(c3ccccc3)c3ccccc3)CC2)=CC(=[N+]2CCCCC2)C1,–,1.12 µM (active)
COC(=O)c1cc(OCC(=O)NC2CCCc3ccccc32)cc(C(=O)OC)c1 (stereo unspecified),1.62%,–
CCOc1cccc(SCc2noc(C(=O)NC(C)C)c2C(=O)O)c1,-8.82%,–
NN=C(NN=Cc1ccccc1)c1ccccc1,-1.74%,–
Cc1ccc(CNC(=O)Cn2cnc3c(NCc4ccccc4)ncnc32)o1,–,11.2 µM (active)
O=C(Cn1cnc2c(OCc3ccccc3)ncnc21)NCc1nc2ccccc2[nH]1,20.3%,–
Cc1cc(C)c([N+](=O)[O-])cc1-c1ccc(/C=N/NC(=O)c2nonc2N)o1,2.06%,–

SMILES,"activity change, negative = inhibition",Potency
Cc1oc2c(c1C(=O)N1CCOCC1)C(=O)c1ccccc1C2=O,–,2.51 µM (active)
O=C(NCCCn1ccnc1)c1cc(Br)c(Br)s1,5.42%,–
CC(C)Cn1cnc2c(SCc3ccc(Cl)cc3)nc(N)nc21,2.74%,–
CCCNC(=O)c1onc(CSc2ccc(F)cc2)c1C(=O)NC(C)C,9.02%,–
Cc1cn(C2CC(O)C(CO)O2)c(=O)n(CCCc2ccccc2)c1=O (stereo unspecified),-2.05%,–
CC(C)(C)OC(=O)N1CCC(C(=O)Nc2cccc(C(=O)NCCc3ccccc3)c2)CC1,21%,–
CC(=O)Nc1ccc(Nc2c3ccccc3nc3ccccc23)cc1,–,1 µM (active)
O=C(Cc1ccc(S(=O)(=O)N2CCOCC2)s1)Nc1ccc(Br)c(C(F)(F)F)c1,-17.8%,–
CC(NC(=O)c1ccccc1)C(=O)Nc1ccccc1 (stereo unspecified),2.25%,–
O=S1(=O)CSCS(=O)(=O)C1,2.84%,–
COc1cc(C2c3cc4c(cc3C(O)C3COC(=O)C23)OCO4)cc(OC)c1OC (stereo unspecified),-8.49%,–
Nc1ncnc2c1cnn2C1CC(O)C(CO)O1 (stereo unspecified),1.67%,–
NC(=O)Nc1ccc(C(=O)OCC(=O)NC2CCCc3ccccc32)cc1 (stereo unspecified),2.72%,–
COc1cccc(CNC(=O)c2nnn(CC(=O)Nc3cc(Cl)ccc3C)c2N)c1,-7.07%,–
O=C(N/N=C/c1ccccn1)c1ccc(S(=O)(=O)N2CCCCCC2)cc1,5.59%,–
COc1ccccc1N1CCN(C(=O)c2ccc(Cl)c(S(=O)(=O)N3CCCC3)c2)CC1,-0.654%,–
Cc1nc2cc(NC(=O)Nc3cccc(F)c3)ccc2n1C,–,3.98 µM (active)
O=C1CC(N2CCN(C(c3ccccc3)c3ccccc3)CC2)C(=O)N1 (stereo unspecified),-0.34%,–
Cc1ccsc1/C=N/Nc1ccc(Cl)nn1,11.8%,–
COc1ccc(NC(=S)NC2CCS(=O)(=O)C2)cc1 (stereo unspecified),13.3%,–
CSCCC(NC(=O)COc1ccccc1)C(=O)N1CCN(c2cccc(C(F)(F)F)c2)CC1 (stereo unspecified),-9.29%,–
CC(C)(C)S(=O)(=O)N1Cc2cc(CO)cc(CCO)c2[C@H]1CCO,2.5%,–
O=c1[nH]c2c(c(=O)n1-c1ccccc1)CCO2,3.17%,–

SMILES,"activity change, negative = inhibition",Potency
CCOC(=O)c1c(C)[nH]c2c1-c1ccccc1C(=O)C2=O,–,5.62 µM (active)
O=C(Nc1ccccc1)Oc1cccc2cccnc12,-8.43%,–
C/C(=N\Nc1ccccc1)c1cccs1,-0.263%,–
CCCCCCCCNS(=O)(=O)CCNC1CCCCC1,6.43%,–
O=C(Cc1ccc(Cl)cc1)NC1CCS(=O)(=O)C1 (stereo unspecified),0.7%,–
COc1ccc(C(=O)Nc2nncs2)c(OC)c1,–,11.2 µM (active)
CCOc1ccccc1N1CCN(C(=O)c2ccc3[nH]c(C)c(C)c3c2)CC1,–,2.51 µM (active)
Cc1ccccc1-c1ccc(Nc2ccc(C(=O)N3CCOCC3)cc2)nn1,-5.32%,–
CCCCC(=O)NC(c1ccc(OC)c(OC)c1)c1ccc2cccnc2c1O (stereo unspecified),-13.8%,–
c1ccc2c(c1)OC1OC2Oc2ccccc21,12.3%,–
CC(C)[C@@H](C(=O)OCC(=O)c1ccc2c(c1)NC(=O)CO2)N1C(=O)c2ccccc2C1=O,0.762%,–
Cc1[nH]c2ccc(C(=O)N3CCN(C)CC3)cc2c1C,-8.89%,–
COc1ccc(C2NCCCC2c2ccccc2)cc1 (stereo unspecified),6.59%,–
CC1C(C)N(C(=O)CCl)c2ccccc2N1C(=O)CCl (stereo unspecified),-9.43%,–
O=C(O)c1ccc(Cn2cnc3c(=S)nc[nH]c32)cc1,-3.45%,–
COc1ccc(N=C2C=CC(=O)O2)cc1,-4.89%,–
O=C(NCCCn1ccnc1)c1ccccc1F,1.64%,–
Cc1onc(-c2c(F)cccc2Cl)c1C(=O)Nc1cccc(S(=O)(=O)N2CCCCC2)c1,-0.171%,–
COc1cc(/C=N/N=C(\N)c2nonc2N)cc(OC)c1OC,2.87%,–
Oc1ccccc1CN1CCN(C(c2ccccc2)c2ccccc2)CC1,7.27%,–
Cc1ccc(C(=O)O/N=C(\N)c2ccccn2)cc1Cl,–,8.91 µM (active)
O=c1c2ccccc2ncn1CCc1ccncc1,-2.13%,–
COc1ccc(CNCCCn2cnc3c(OCc4ccccc4)ncnc32)cc1,-11.6%,–

SMILES,"activity change, negative = inhibition",Potency
O=[N+]([O-])c1ccc(NS(=O)(=O)c2ccccc2)c(Cl)c1,-0.654%,–
OCC(O)C1OCOC(C(O)CO)C1O (stereo unspecified),9.73%,–
Cc1ccc(-c2cn3cc([N+](=O)[O-])ccc3n2)cc1,-15%,–
Cc1ccc(S(=O)(=O)CCC(=O)OCC(=O)N(C)Cc2ccccc2)cc1,4.47%,–
CCCN(CCC)S(=O)(=O)c1cc2c(cc1Br)CCN2C(=O)CC,6.75%,–
O=C(Nc1ncccc1O)c1ccc(S(=O)(=O)N2CCCC2)cc1,–,7.94 µM (active)
CSCCC(NC(=O)COc1ccccc1)C(=O)OCc1ccc(Cl)cc1 (stereo unspecified),1.9%,–
COc1ccc2c(c1)C(=O)CC(c1ccccc1)O2 (stereo unspecified),-5.17%,–
Cc1ccc(C(=O)N2CCN(C(=O)N3CCOCC3)CC2)cc1,1.5%,–
COc1cccc(CNC(=O)c2nnn(CC(=O)Nc3cc(C)ccc3C)c2N)c1,-1.4%,–
COc1ccc(-c2cc3ncccc3cn2)cc1,–,10 µM (active)
Cc1csc(NC(=O)c2ccc(C)s2)n1,-4.48%,–
O=C(Nc1ncccc1O)c1ccc(S(=O)(=O)N2CCCCCC2)cc1,0.388%,–
CC(C)OC(=O)c1ccc(NCc2cc(O)ccc2O)cc1Cl,4.35%,–
CC1CN(Cc2ccccc2)C(=S)NC1=O (stereo unspecified),1.89%,–
OCCCNc1nccc(-c2cc(Nc3cccc(Cl)c3)ncn2)n1,–,1.58 µM (active)
CCCCCOc1ccc(CSC2=NCCN2)cc1[N+](=O)[O-],–,10 µM (active)
CC(=O)OCC(=O)C1(O)CCC2C3CC(C)C4=CC(=O)CCC4(C)C3C(O)CC21C (stereo unspecified),-5.75%,–
COc1ccc(C(=O)NC2=NCCS2)c(OC)c1,-9.96%,–
O=C(NN=CC=Cc1ccccc1)C(O)C(O)C(=O)NN=CC=Cc1ccccc1 (stereo unspecified),4.29%,–
CC(C)(C)OC(=O)NNc1c2ccccc2nc2ccccc12,-8.44%,–
NC(=S)NN=C1CCCC(C(F)(F)F)C1 (stereo unspecified),-2.84%,–
O=C(NCCc1ccccc1)c1cccc(NC(=O)c2ccccc2)c1,1.44%,–

SMILES,"activity change, negative = inhibition",Potency
O=C(NCc1cccc(C(F)(F)F)c1)c1cccc(S(=O)(=O)N2CCN(Cc3ccccc3)CC2)c1,1.34%,–
COc1ccc(CC2c3cc(OC)c(OC)cc3CC[N+]2(C)CCC(=O)OCCCCCOC(=O)CC[N+]2(C)CCc3cc(OC)c(OC)cc3C2Cc2ccc(OC)c(OC)c2)cc1OC (stereo unspecified),–,10 µM (active)
Cc1cc(C)c(C=NNc2nc3c([nH]2)c(=O)n(C)c(=O)n3C)c(C)c1,0.257%,–
COc1cccc(/C=N/Nc2ccc(Cl)nn2)c1,5.63%,–
CC1=CC(=NNS(=O)(=O)c2ccc([N+](=O)[O-])cc2)CC(C)(C)C1,-2.04%,–
COc1cc(SC)ccc1C(=O)NCCOc1ccccc1Cl,-1.79%,–
CCc1nc(Nc2ccc(NC(C)=O)cc2)c2oc3ccccc3c2n1,8.93%,–
COc1ccc(C(=O)c2c3ccc([N+](=O)[O-])cc3[n+]([O-])n2CCCN)cc1,–,0.794 µM (active)
Cc1ccc(-c2cn3cc(C)ccc3n2)cc1,-13%,–
COC(=O)CNC(=O)c1cc(-c2ccncc2)nc2ccccc12,-0.0987%,–
CCc1c(Nc2ccccc2Cl)nc(N)[nH]c1=O,-10.9%,–
CN(Cc1ccccc1)CC(O)COc1ccc(CNCc2cc3ccccc3s2)cc1 (stereo unspecified),–,10 µM (active)
O=C1C[C@@H]2c3c(cccc3CN1Cc1ccccc1)C[C@@H](O)[C@H]2O,4.62%,–
COc1cc(CN2CCC(C(N)=O)CC2)ccc1OCc1ccccc1,-0.173%,–
O=C(NN=Cc1ccccc1O)NN=Cc1ccccc1O,-13.6%,–
O=C(Nc1ccc(S(=O)(=O)Nc2nccs2)cc1)c1cc(-c2ccncc2)nc2ccccc12,1.2%,–
O=C(CCC(=O)N1CCN(S(=O)(=O)c2ccc(Cl)cc2)CC1)NCc1cccc(C(F)(F)F)c1,–,12.6 µM (active)
COc1ccc(C(=O)Nc2cccc(NC(=O)c3ccc(OC)cc3OC)n2)c(OC)c1,10.8%,–
CC(CNC(=O)Cn1cnc2c(OCc3ccccc3)ncnc21)c1ccccc1 (stereo unspecified),6.59%,–
